# TIM10 inh – TIM10 yeast growth inhibition. S. cerevisiae TIM10 strain growth, BacTiter-Glo luminescence, 24 h. inhibition, % at 10 µM. actives 1.4% (n = 330,000);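 active = inhibition of 40% or more at the single tested concentration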;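 also: wild-type TIM10 isogenic control strain grown at permissive 25 °C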
# PfHsp90 set2 – growth inhibition of yeast expressing Plasmodium Hsp90. S. cerevisiae expressing PfHsp90, BacTiter-Glo ATP, 48 h; yeast lacking PDR1 and PDR3 efflux regulators. inhibition, % at 9.4 µM. actives 0.32% (n = 310,000). AID 504621;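 active = every replicate shows inhibition above about 80%, whatever the replicate mean, limit read from the data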;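 also: 0% = DMSO neutral controls and 100% = 20 µM radicicol positive controls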
# tim23-1 inh – growth inhibitors of tim23-1 mutant yeast; S. cerevisiae tim23-1 growth, BacTiter-Glo luminescence, 24 h; inhibition, % at 20 µM; actives 1.3% (n = 330,000);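 active = growth inhibition of the mutant yeast at or above 50%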;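 also: temperature-sensitive mutant grown at 25 °C; plate controls were DMSO-treated mutant yeast for no effect and medium wells lacking yeast for full effect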
# tim10-1 inh – tim10-1 yeast growth inhibition; S. cerevisiae tim10-1 ts strain growth, BacTiter-Glo, 24 h; inhibition, % at 20 µM; actives 2.2% (n = 330,000); AID 463190;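 active = inhibition of at least 40%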;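 also: mutant grown at 25 °C; 0% = DMSO wells with yeast and 100% = wells holding no yeast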
# NLRP3 yeast inh – blocks the NALP3 inflammasome reconstituted in yeast; Yeast reconstituted NLRP3/ASC/caspase-1, beta-gal luminescence, 24 h; inhibition, % at 10 µM; actives 0.39% (n = 330,000); AID 2825;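 active = inhibition of 50% or more; inactive = inhibition below 50%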;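 also: plate controls were induced DMSO wells for no effect and uninduced yeast grown without galactose for full effect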
# tim23-1 conf – tim23-1 yeast growth inhibition, confirmed; shares compounds with tim23-1 inh; S. cerevisiae tim23-1 growth, BacTiter-Glo luminescence, 24 h; inhibition, % at 20 µM; actives 83% (n = 4,400); AID 463218;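 active = inhibition above about 39% in either of two replicate wells at 20 µM, limit read from the data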;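 also: temperature-sensitive tim23-1 mutant grown at 25 °C; 0% = DMSO wells with yeast and 100% = medium wells without yeast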
# Numbers without * were called inactive; x = no result given. In the library only some 3.7% were active in any assay of this set; here they are far more common.
SMILES,TIM10 inh,PfHsp90 set2,tim23-1 inh,tim10-1 inh,NLRP3 yeast inh,tim23-1 conf
CCC(C)NC(=O)Nc1ccc(Br)cc1 (stereo not drawn),-9,-10,25,17,33,x
CC(C(=O)Nc1ccc2c(c1)OCO2)N1CCC(N2CCCCC2)CC1 (stereo not drawn),4,11,16,8,-10,x
Cc1cc(C)c(C)c(SCC(=O)Nc2oc(C)c3c(C)n[nH]c(=O)c23)c1C,13,7,15,22,3,x
Cc1cccc(C(=O)NC(=S)Nc2ccccc2C(F)(F)F)c1,22,-31,51*,30,26,38*
COc1ccc(OCC(=O)Nc2nc3c(s2)CCCC3)cc1,-2,13,9,1,41,x
Cc1ccc(S(=O)(=O)N(C)CCN(C)S(=O)(=O)c2ccc(C)cc2)cc1,x,17,x,x,x,x
CCOc1ccc(N=C(C)C2=C(O)c3ccccc3C2=O)cc1,17,17,60*,8,39,58*
O=C(CSc1ccc(Br)cc1)Nc1ccccc1N1CCOCC1,-3,-30,24,22,19,x
O=c1[nH]c2c(s1)C(c1ccccc1)C1C3CCC(C3)C1S2 (stereo not drawn),13,-41,7,14,16,x
CCCN1C(=O)C(Cc2nc3ccccc3c(=O)n2-c2ccccc2)c2ccccc21 (stereo not drawn),13,7,51*,15,4,49*
CCc1ccc2c(Cl)c(C(=O)N/N=C/c3c[nH]c4ccccc34)sc2c1,20,4,52*,9,11,39*
COc1ccc(NC(=O)/C(C#N)=C/c2cccnc2)c(OC)c1,27,29,50*,31,22,44*
CCCCn1c(N)c(N(CC(C)C)C(=O)c2cc(-c3ccc(F)cc3)nc3ccccc23)c(=O)[nH]c1=O,-6,x,-9,-15,17,x
Cc1cccc(CC2CC(=O)N(c3nc4ccccc4s3)C2=O)c1 (stereo not drawn),32,-9,31,34,0,x
COc1cccc(CNn2c(-c3cccc(C)c3)nc3ccccc3c2=O)c1O,20,x,57*,28,0,45*
COc1ccccc1[C@H]1C(c2ccc(F)cc2)=NN(c2ccccc2)[C@@H]1CO,12,-3,55*,22,x,39
O=C(Nc1scc(-c2ccccc2)c1C(=O)O)c1ccccc1F,29,28,58*,18,29,54*
COC(=O)c1ccc(NC(=O)CSc2nc(=O)n3cccc(C)c3n2)cc1,-9,x,72*,-15,-6,53*
CC/C(=C1/C(=O)CC(C)(C)C(C(=O)OC)C1=O)N1CCCC1 (stereo not drawn),1,6,1,0,33,x
N#Cc1c(NC(=O)c2ccc([N+](=O)[O-])o2)sc2c1CCC2,38,-33,58*,37,14,69*
Cc1c(O)c(CN2CCCC2)cc2c3c(c(=O)oc12)CCC3,9,7,53*,20,0,36
O=C(CN(Cc1ccccc1)C(=O)CCl)c1cccc(Br)c1,17,-23,57*,32,20,45*
O=C(CCl)Nc1cn(-c2ccccc2)nc1-c1ccc(F)cc1,12,x,61*,28,30,32
CC(C)(C)c1csc(NC(=O)c2cccs2)n1,36,29,56*,-14,36,34
CNC[C@H]1Oc2c(NC(=O)C3CC3)cccc2C(=O)N([C@H](C)CO)C[C@@H]1C,0,-12,1,-6,-9,x
SMILES,TIM10 inh,PfHsp90 set2,tim23-1 inh,tim10-1 inh,NLRP3 yeast inh,tim23-1 conf
Cc1ccc(N=N/C(=C\O)C(=O)c2ccncc2)cc1,6,-37,71*,13,18,64*
CCCN(CC(=O)Nc1ccccc1C)C(=O)CCCc1c[nH]c2ccccc12,3,-5,13,6,19,x
Cc1cnc(C(=O)N2CCN(S(=O)(=O)c3cc(C(F)(F)F)cc(C(F)(F)F)c3)CC2)cn1,x,10,x,x,x,x
COc1cc(/C=C/C(=O)OCC(=O)c2ccc(OC(F)F)cc2)ccc1O,10,0,65*,-9,18,54*
CC(NC(=O)c1cccnc1Sc1ccccc1)c1ccc(S(N)(=O)=O)cc1 (stereo not drawn),8,-2,10,5,-1,x
O=C1CN(C(=O)COC(=O)CCCOc2ccccc2)c2ccccc2N1,0,8,6,-8,9,x
CN1c2ccccc2C(=O)C(=C2SCCCS2)S1(=O)=O,38,0,53*,25,3,54*

# Compound activity: PubChem, several laboratories
